Measured values from PubChem BioAssay (NCATS).
Inconclusive results are not listed. Where a call stands in place of a potency, no number is given. Where a structure was tested more than once in an assay, its records may differ in their call. The source made the active and inactive calls. Calls come from the whole dose curve; as a rule, active = well fitted inhibition curve with a large enough effect; inconclusive = small, poorly fitted or top-dose-only effect; inactive = no such curve, though single readings can be large or run the other way.

target: Cytochrome P450 3A4 (Homo sapiens) (UniProt P08684); experiment: qHTS Assay for Inhibitors and Substrates of Cytochrome P450 3A4 (AID 884); details: recombinant CYP3A4, Luciferin-PPXE luminescence; series mostly up to 57.1 µM; note: nearly all actives have a fitted effect of over 50% in size
Sequence (P08684 whole entry, looked up): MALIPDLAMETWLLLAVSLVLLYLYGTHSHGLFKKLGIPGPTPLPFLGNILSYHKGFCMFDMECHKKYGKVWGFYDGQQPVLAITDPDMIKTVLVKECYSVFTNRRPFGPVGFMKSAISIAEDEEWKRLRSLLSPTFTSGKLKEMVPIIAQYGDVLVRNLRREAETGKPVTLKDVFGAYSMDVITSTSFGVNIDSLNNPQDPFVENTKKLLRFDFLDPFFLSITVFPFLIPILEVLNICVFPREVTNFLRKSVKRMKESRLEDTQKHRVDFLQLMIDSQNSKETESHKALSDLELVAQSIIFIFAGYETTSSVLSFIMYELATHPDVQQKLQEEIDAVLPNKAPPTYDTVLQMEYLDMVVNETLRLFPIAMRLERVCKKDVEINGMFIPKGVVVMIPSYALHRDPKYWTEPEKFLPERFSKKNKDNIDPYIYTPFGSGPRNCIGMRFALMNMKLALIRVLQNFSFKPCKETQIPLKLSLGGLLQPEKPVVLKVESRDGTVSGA
Description: NIH Molecular Libraries Screening Centers Network [MLSCN]
NIH Chemical Genomics Center [NCGC]
The P450 gene superfamily is involved in the metabolism and clearance of xenobiotics. This assay used human CYP3A4 to measure the dealkylation of luciferin-6' phenylpiperazinylyl (Luciferin-PPXE; […]) to luciferin. The luciferin is then measured by luminescence after the addition of a luciferase detection reagent. Luciferin-PPXE concentration in the assay was equal to its KM for CYP3A4. Inhibitors and some substrates limit the production of luciferin, and decrease measured luminescence.
NCGC Assay Protocol Summary:
Two uL of enzyme and substrate mix (final concentrations: 20nM CYP3A4, 25uM Luciferin-PPXE, 200mM KPO4) were dispensed into a white, solid bottom 1536-well microtiter plate. 23nL of compound was transferred by a pin tool. The plate was incubated at RT for 10 min. Two uL of an NADPH regeneration solution (Promega supplied reagent) was dispensed and the reaction was allowed to continue for 60 min at RT. Then the reaction was stopped by reconstituted luciferin detection buffer. After another 20 min of incubation the plate was read on the ViewLux (Perkin Elmer) at 60 sec exposure and 2x2 binning. This protocol was carried out with Promega-Glo reagents and further information can be found at http://www.promega.com/tbs/tb325/tb325.pdf. Data were normalized to the to AC100 inhibition (57 uM ketoconazole).
Keywords: P450, CYP3A4, Luciferase, MLSMR, MLSCN, NIH Roadmap, qHTS, NCGC
Potency is the fitted concentration of half-maximal effect.

Compound | Potency
CC1CCCC(=O)CCC/C=C/c2cc(O)cc(O)c2C(=O)O1 (stereo not given) | 2 µM (active)
NC(=NCCc1ccc(I)cc1)SCCCc1cnc[nH]1 | 0.794 µM (active)
CCN(CC)CCO[C@H]1CC[C@@]2(C)C(=CC[C@@H]3[C@H]2CC[C@]2(C)C(=O)CC[C@H]32)C1 | inactive
c1ccc(CCCCN2CCC(c3ccccc3)CC2)cc1 | inactive
O=Cc1ccccc1 | inactive
O=c1c(O)c(-c2ccc(O)c(O)c2)oc2c(O)c(O)cc(O)c12 | inactive
CC(C)(c1ccc(OCC2CO2)cc1)c1ccc(OCC2CO2)cc1 (stereo not given) | inactive
N#C/C(=C\c1ccc(O)c(O)c1)C(=O)NCCCNC(=O)/C(C#N)=C/c1ccc(O)c(O)c1 | 2 µM (active)
CN(C(=O)Cc1ccc(Cl)c(Cl)c1)[C@H](CN1CCCC1)c1ccccc1 | 6.31 µM (active)
C/C=C1/CN2CC[C@]34C(=C(C=O)[C@H]1C[C@@H]23)Nc1ccccc14 | inactive
CCC1CN2CCC1CC2C(O)c1ccnc2ccccc12 (stereo not given) | inactive
O=C1Nc2ccccc2C2(CCN(CCc3ccc(C(F)(F)F)cc3)CC2)O1 | inactive
c1ccc(Nc2cccc3ccccc23)cc1 | 31.6 µM (active)
Oc1ccc(-c2nc(-c3ccc(F)cc3)c(-c3ccncc3)[nH]2)cc1 | 1 µM (active)
CN1[C@@H]2CC[C@H]1CC(OC(=O)N1Cc3ccccc3NC1=O)C2 (stereo not given in full) | inactive
CCOC(=O)c1ccccc1N | inactive
COC1=CC(=O)OC(CCc2ccc3c(c2)OCO3)C1 (stereo not given) | 2 µM (active)
CC(C)=CCCC1(C)C=Cc2c(O)c3c(c(CC=C(C)C)c2O1)OC12C(=CC4CC1C(C)(C)OC2(C/C=C(/C)C(=O)O)C4O)C3=O (stereo not given) | 20 µM (active)
CN1CCc2cc3c(cc2C1C1OC(=O)c2c1ccc1c2OCO1)OCO3 (stereo not given) | 1.26 µM (active)
COc1c2ccoc2cc2oc(=O)ccc12 | 10 µM (active)

Compound | Potency
C=CCN1CCC2(C)c3cc(O)ccc3C[C@H]1[C@H]2C | inactive
CN(C)Cc1c[nH]c2ccccc12 | 15.8 µM (active)
CC(C)C[C@H]1C(=O)N2CCCC2[C@]2(O)O[C@](NC(=O)[C@@H]3C=C4c5cccc6[nH]cc(c56)CC4N(C)C3)(C(C)C)C(=O)N12 (stereo not given in full) | 1 µM (active)
C[N+](C)(C)CC(=O)[O-] | inactive
Cc1ccccc1O | inactive
CC(=O)/C=C/c1ccccc1 | inactive
COc1ccn(C)c(=O)c1C#N | inactive
O=C1Nc2ccc(I)cc2/C1=C/c1cc(Br)c(O)c(Br)c1 | 5.01 µM (active)
c1ccc2c(c1)-c1cccc3cccc-2c13 | inactive
OC[C@H]1O[C@@H](n2cnc3cncnc32)[C@H](O)[C@@H]1O | inactive
Nc1nc(OCc2ccccc2)c2[nH]cnc2n1 | 7.94 µM (active)
Cc1c(C(=O)c2ccc3ccccc3c2)c2cccc3c2n1[C@H](CN1CCOCC1)CO3 | 7.94 µM (active)
Oc1ccccc1Cl | inactive
CCCOc1ccc2[nH]cc(C3=CCNCC3)c2n1 | 2.51 µM (active)
C=CC1CN2CCC1CC2C(O)c1ccnc2ccccc12 (stereo not given) | 25.1 µM (active) and inactive
CC(=O)[C@H]1CC[C@H]2[C@@H]3CCC4=CC(=O)CC[C@]4(C)[C@H]3CC[C@]12C | inactive
CC(C)n1cnc2c(C(=O)N[C@H]3CN4CCC3CC4)cc(Cl)cc21 | inactive
N#CC(C#N)=NNc1ccc(OC(F)(F)F)cc1 | 5.01 µM (active)
CCN1C[C@]2(C)CC[C@H](O)[C@@]34C5C[C@@H]6[C@@H](OC)C[C@@](O)(C5[C@H]6O)[C@@H](CC23)[C@@H]14 (stereo not given in full) | inactive
COC(=O)c1ccccc1C(=O)OC | inactive
